Rows were chosen to be rich in hits. Some 3.3% of all compounds tested hit in one or more screens of this group.
697 NFkB inh = lowers PMA/ionomycin-induced NF-kB signal in 697 B cells. 697 B-cell NF-kB luciferase reporter, 16 h. inhibition, % at 4 µM. 0.33% of 330,000 active. AID 435022; in the data active = inhibition above about 35%
SMARCA2 activ = increases SMARCA2 function in MMTV reporter cells; activation, % at 9.1 µM; 1% of 370,000 active; AID 652017; MG213 cells, MMTV-luciferase reporter, dexamethasone, overnight; in the data active = activation above about 7.8%
Jurkat NFkB inh = lowers PMA/ionomycin-induced NF-kB signal in Jurkat cells; PMA/ionomycin-induced NF-kB luciferase reporter, luminescence; inhibition, % at 4 µM; 0.53% of 330,000 active; AID 435003; in the data active = inhibition above about 50%
esBAF inh = SWI/SNF esBAF complex inhibition; 2% of 350,000 active; reporter increase, % at 12.5 µM; AID 602393; mouse ES cells, Bmi1-luciferase knock-in reporter, 24 h; 100% = twice the neutral-well signal; in the data active = activation above about 40%;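 also: a rise in the Bmi1 reporter signal indicates esBAF inhibition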
Gli-Sufu block = antagonists of Gli-Sufu signaling. Sufu-KO-LIGHT fibroblasts, Gli luciferase reporter luminescence. inhibition, % at 5 µM. 0.74% of 340,000 active;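 active = inhibition above about 55%, limit read from the data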
Gli antag conf = Gli-SUFU antagonism confirmation, single concentration | shares compounds with Gli-Sufu block | Sufu-KO-LIGHT cells, Gli luciferase reporter, luminescence | inhibition, % at 5 µM | 40% of 2,500 active;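 active = mean inhibition at 5 µM reaching about 45%, limit read from the data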
Gli cytotox = cytotoxicity counter-screen for Gli-SUFU antagonists | shares compounds with Gli-Sufu block | Sufu-KO-LIGHT cells cytotoxicity, ATP luminescence | cytotoxicity, % at 5 µM | 32% of 2,500 active;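 active = mean cytotoxicity at 5 µM above about 25%, limit read from the data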;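 also: cells exposed to compound overnight for roughly 16 to 18 hours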
Wnt3a cs = Wnt3a reporter inhibition counter-screen | shares compounds with Gli-Sufu block | Wnt-LIGHT cells, Wnt3a-driven luciferase reporter, luminescence | inhibition, % at 6.25 µM | 20% of 2,500 active | AID 651995;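 active = mean inhibition above about 25%, limit read from the data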
Hits are given with their value; n = inactive; x = not tested or not shown.

SMILES	697 NFkB inh	SMARCA2 activ	Jurkat NFkB inh	esBAF inh	Gli-Sufu block	Gli antag conf	Gli cytotox	Wnt3a cs
CCn1c(SCc2nc3ccccc3c(=O)[nH]2)nc2ccccc21	n	n	n	x	56	n	26	n
O=C1c2cccc([N+](=O)[O-])c2C(=O)N1c1c[nH]c(=O)[nH]c1=O	n	n	n	x	n	x	x	x
CN1C(=O)c2cc(NS(=O)(=O)c3ccc(F)cc3)ccc2OC[C@H]2O[C@@H](CC(=O)NCC(F)(F)F)CC[C@H]21	x	x	x	n	x	x	x	x
Cn1cc(CNCc2ccc(OC(F)(F)F)cc2)c(-c2ccc3c(c2)OCCO3)n1	n	n	n	n	60	63	36	26
CO[C@H]1CN(C)C(=O)c2cc(NS(C)(=O)=O)ccc2OC[C@H](C)N(S(C)(=O)=O)C[C@H]1C	x	x	x	n	x	x	x	x
O=C(O)CCCCCN1C(=O)C2CCCCC2C1=O (stereo not given)	n	n	n	n	70.4	n	n	n
COC(=O)c1ccc(C(=O)OC)c(NC(=O)CSc2nnc(-c3ccccc3Cl)o2)c1	n	n	n	n	98.3	n	n	n
COc1ccccc1CC(=O)NC1CCCCCC1	n	n	n	n	n	n	n	n
COC(=O)c1ccc2c(c1)C(NC(C)=O)CCc1cc(OC)c(OC)c(OC)c1-2 (stereo not given)	x	n	x	x	65	60	57	n
O=C(O)Cn1c(-c2ccccc2)nc2ccccc21	n	n	n	n	95.8	n	n	n
O=C(CCl)N=c1sccn1Cc1cccc2ccccc12	x	n	x	x	96	n	n	n
Cn1nnnc1Sc1ncnc2scc(-c3ccc(Cl)cc3)c12	n	n	n	n	n	x	x	x
CCCNC(=O)Nc1ccc2c(c1)C(=O)N(C)C[C@H](OC)[C@@H](C)CN(C(=O)CC)[C@H](C)CO2	x	x	x	n	x	x	x	x
Cc1cc2[nH]c3c4ccccc4nc(C)c3c2cc1C	x	n	x	n	n	x	x	x
COc1ccc(C(=O)/C=C/c2ccc(O)cc2)cc1	n	n	n	n	n	x	x	x
COc1ccc(Cc2n[nH]c(=S)o2)cc1	n	n	n	x	n	n	n	n
Cc1ccc(C(C#N)c2ccc3c(C(F)(F)F)cc(C(F)(F)F)nc3n2)cc1 (stereo not given)	n	n	n	x	n	59	n	52
COc1ccccc1-n1cc(-c2ccccc2)[nH]c1=S	n	n	n	n	n	x	x	x
O=C([C@H]1[C@H](CO)[C@H]2Cn3c(ccc(C4=CCCC4)c3=O)[C@H]2N1Cc1nccs1)N1CCCCC1	x	x	x	n	x	x	x	x
CCOC(=O)C1CCN(c2ncnc3c2cnn3C)CC1	n	x	n	n	n	x	x	x
CN1C(=O)c2cc(NC(=O)c3cc(F)cc(F)c3)ccc2OC[C@@H]2O[C@@H](CC(=O)O)CC[C@@H]21	x	x	x	n	x	x	x	x
CN(C)/C=C1/NC(=S)NC1=O	n	n	n	x	63.1	n	n	n
CCN(CC)CCN1C(=O)C2C(C(=O)Nc3cc(C)cc(C)c3)C3C=CC2(O3)C1C(=O)NC1CCCCC1 (stereo not given)	n	n	n	n	64.3	n	n	n
COc1ccc(-n2c(-c3ccc(Br)cc3)c[n+]3c2CCC3)cc1	n	n	n	n	80	80	38	n
C[C@@H]1CN([C@H](C)CO)S(=O)(=O)c2ccc(C3=CCCCC3)cc2O[C@@H]1CN(C)C(=O)c1ccccc1	x	x	x	n	x	x	x	x
Cc1noc(C)c1NC(=O)N(C)C[C@H]1Oc2ncc(C#CC3CCCCC3)cc2C(=O)N([C@@H](C)CO)C[C@H]1C	x	x	x	n	x	x	x	x
O=S(=O)(c1ccc2ccccc2c1)N1CCN(C(=S)Nc2ccc(F)c(Cl)c2)CC1	n	n	n	x	99	n	n	n
C[C@H]1CN([C@@H](C)CO)C(=O)Cc2cc(NS(=O)(=O)c3ccc(Cl)cc3)ccc2O[C@@H]1CN(C)Cc1ccc(C(=O)O)cc1	x	x	x	n	x	x	x	x
C[C@@H]1CCCCO[C@H](CN(C)C(=O)Nc2ccc(C(F)(F)F)cc2)[C@H](C)CN([C@H](C)CO)C(=O)c2cc(N(C)C)ccc2O1	x	x	x	n	x	x	x	x
